# Reference: PubChem BioAssay (NCATS)
# Inconclusive results are not listed. Activity calls are given as the source filed them. Calls follow the shape of the full dose curve.
# Target: Peroxisome proliferator-activated receptor delta (Homo sapiens) (UniProt Q03181)
# Assay: qHTS assay for small molecule agonists of peroxisome proliferator-activated receptor delta signaling (AID 588534)
# Conditions: HEK293T PPARdelta-UAS-bla, beta-lactamase ratio, 18 h; series mostly up to 76.7 µM
# How it was run: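 Agonist-mode beta-lactamase reporter readout (CCF4 dye, 2 h at RT) after 18 h at 37 °C exposure to a titration; Hill-equation fitting gave EC50 and maximal response.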
# Chain of Peroxisome proliferator-activated receptor delta (Homo sapiens) (Q03181 whole entry, looked up): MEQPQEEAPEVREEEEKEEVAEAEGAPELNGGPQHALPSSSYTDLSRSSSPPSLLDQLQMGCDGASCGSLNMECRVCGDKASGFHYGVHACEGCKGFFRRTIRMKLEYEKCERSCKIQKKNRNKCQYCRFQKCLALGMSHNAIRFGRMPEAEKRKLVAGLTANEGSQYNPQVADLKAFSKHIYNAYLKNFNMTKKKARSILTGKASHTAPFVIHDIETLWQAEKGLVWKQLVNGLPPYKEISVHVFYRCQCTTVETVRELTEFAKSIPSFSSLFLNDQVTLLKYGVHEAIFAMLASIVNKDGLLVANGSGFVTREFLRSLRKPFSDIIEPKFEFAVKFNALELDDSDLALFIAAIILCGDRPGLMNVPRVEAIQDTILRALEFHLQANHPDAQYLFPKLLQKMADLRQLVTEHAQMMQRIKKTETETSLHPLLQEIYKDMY
row,Structure (SMILES),outcome
1,O=C1c2ccccc2C(=O)c2ccccc21,inactive
2,CCCCC(CC)COC(=O)c1ccccc1O (stereo not drawn),inactive
3,COc1ccc(O)cc1,inactive
4,Cc1nnc(NS(=O)(=O)c2ccc(N)cc2)s1,inactive
5,O=c1[nH]cnc2[nH]ncc12,inactive
6,Cc1ccc(C(C)C)c(O)c1,inactive
7,CCCC(O)C(CC)CO (stereo not drawn),inactive
8,O=C(O)/C=C\C(=O)O,inactive
9,O=C(O)c1cc(=O)[nH]c(=O)[nH]1,inactive
10,CCCCOC(=O)c1ccc(N)cc1,inactive
11,Cc1cc(O)cc(C)c1Cl,inactive
12,CC(=O)OCC(COC(C)=O)OC(C)=O,inactive
13,COc1cc(OC)c(C(=O)CCCN2CCCC2)c(OC)c1,inactive
14,CC(C)Cc1ccc(C(C)C(=O)O)cc1 (stereo not drawn),inactive
15,CC(C)(C)CC(C)(C)c1ccc(O)c(-n2nc3ccccc3n2)c1,inactive
16,O=C(OCc1ccccc1)c1ccccc1,inactive
17,Nc1ccc([As](=O)(O)O)cc1,inactive
18,NNC(=O)c1ccncc1,inactive
19,CCCCCCCCCCCCCCCCCCO,inactive

row,Structure (SMILES),outcome
1,CCCCCCCCCCCCCCCCO,inactive
2,O=C1c2c(O)cccc2Cc2cccc(O)c21,inactive
3,CC(C)(Oc1ccc(Cl)cc1)C(=O)O,inactive
4,Cc1c(C(=O)NCCO)[n+](=O)c2ccccc2n1[O-],inactive
5,N[C@@H](Cc1cc(I)c(Oc2ccc(O)c(I)c2)c(I)c1)C(=O)O,inactive
6,CC1CC(OC(=O)c2ccccc2O)CC(C)(C)C1 (stereo not drawn),inactive
7,O=C(N[C@H](CO)[C@H](O)c1ccc([N+](=O)[O-])cc1)C(Cl)Cl,inactive
8,NCCNCCNCCNCCN,inactive
9,O=C(c1ccccc1)C(O)c1ccccc1 (stereo not drawn),inactive
10,C=CCc1ccc(O)c(OC)c1,inactive
11,CCc1cc(C(N)=S)ccn1,inactive
12,Nc1ccc(S(N)(=O)=O)cc1,inactive
13,O=C(OOC(=O)c1ccccc1)c1ccccc1,inactive
14,COC(=O)c1ccc(O)cc1,inactive
15,NC(=O)c1cnccn1,inactive
16,Oc1ccc(Cl)cc1,inactive
17,CCCCCCCCCCCCCCCC(=O)OC(C)C,inactive
18,NC(=O)N1c2ccccc2C=Cc2ccccc21,inactive
19,CO/N=C(/C(=O)N[C@@H]1C(=O)N2C(C(=O)O)=C(COC(N)=O)CS[C@H]12)c1ccco1,inactive
